Experimental data from the supplement of paper PMC6555819.

Key:
Assay in all cases: PBM binding z-score (relative to random genomic background probes); higher = stronger binding; sequences stand for … in GC…GCGATTGACAGCGTAGAATGAAGG
[1] = test system: FXR:RXRa (NR concentration 270 nM, RXRa partner concentration 90 nM)
Method in brief: (§1)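 Scanned fluorescence from custom Agilent 4×180K protein-binding microarrays was regression-normalized. Binding z-scores use random background probes as reference. Ligand-free nuclear receptor dimers were incubated on the arrays for 1 h and detected with antibodies against each partner (one per run).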

[2] = test system: LXRa homodimer (NR concentration 270 nM)
Method in brief: as §1

[3] = test system: LXRb homodimer (NR concentration 270 nM)
Method in brief: as §1

[4] = test system: PPARa:RXRa (NR concentration 270 nM, RXRa partner concentration 90 nM)
Method in brief: as §1

[5] = test system: PPARg:RXRa (NR concentration 180 nM, RXRa partner concentration 90 nM)
Method in brief: as §1

[6] = test system: PPARg:RXRa 270nM:90nM, anti-RXR (NR concentration 270 nM, RXRa partner concentration 90 nM)
Method in brief: as §1

[7] = test system: PPARg:RXRa 30nM:10nM, anti-RXR (NR concentration 30 nM, RXRa partner concentration 10 nM)
Method in brief: as §1

[8] = test system: PPARg:RXRa 90nM:30nM, anti-RXR (NR concentration 90 nM, RXRa partner concentration 30 nM)
Method in brief: as §1

[9] = test system: PPARg:RXRa DBDmut IVT, anti-RXR (DBD mutation: RXRa K156A/R161A, NR concentration 270 nM, RXRa partner concentration 90 nM)
Method in brief: as §1

[10] = test system: PPARg:RXRa IVT, anti-PPARg (NR concentration 270 nM, RXRa partner concentration 90 nM)
Method in brief: as §1

[11] = test system: PPARg DBDmut:RXRa IVT, anti-PPARg (DBD mutation: PPARg1 K132A/R137A, NR concentration 270 nM, RXRa partner concentration 90 nM)
Method in brief: as §1

[12] = test system: PPARg DBDmut IVT, anti-PPARg (DBD mutation: PPARg1 K132A/R137A, NR concentration 270 nM)
Method in brief: as §1

[13] = test system: PPARg homodimer (NR concentration 180 nM)
Method in brief: as §1

[14] = test system: PXR:RXRa (NR concentration 270 nM, RXRa partner concentration 90 nM)
Method in brief: as §1

[15] = test system: PXR homodimer (NR concentration 270 nM)
Method in brief: as §1

[16] = test system: RARa:RXR (NR concentration 270 nM, RXRa partner concentration 90 nM)
Method in brief: as §1

[17] = test system: RARa homodimer (NR concentration 270 nM)
Method in brief: as §1

[18] = test system: RARb:RXRa (NR concentration 270 nM, RXRa partner concentration 90 nM)
Method in brief: as §1

[19] = test system: RARb homodimer (NR concentration 270 nM)
Method in brief: as §1

Sequence	PBM binding z-score [1]	PBM binding z-score [2]	PBM binding z-score [3]	PBM binding z-score [4]	PBM binding z-score [5]	PBM binding z-score [6]	PBM binding z-score [7]	PBM binding z-score [8]	PBM binding z-score [9]	PBM binding z-score [10]	PBM binding z-score [11]	PBM binding z-score [12]	PBM binding z-score [13]	PBM binding z-score [14]	PBM binding z-score [15]	PBM binding z-score [16]	PBM binding z-score [17]	PBM binding z-score [18]	PBM binding z-score [19]
TCTCGGAGGACACAAAGGTCAGAGCTTTCCAGAG	3.05	2.17	-0.2	3.86	3.27	4.43	3.16	4.07	1.57	2.39	-0.467	-0.672	2.65	4.46	3.76	4.59	1.37	4.22	4.77
TATACAAGGTCAAAGGCCAGAGTACGAATGTCGA	7.51	6.08	4.21	6.24	8.52	7.39	5.48	7.66	2.91	5.15	1.68	2.18	2.34	4.53	0.743	5.37	0.491	5.27	4.35
CCTTACGGGTCACTCCAGGTTATATCATCGGAGT	4.99	2.49	0.56	4.5	3.65	3.72	0.84	2.78	2.96	3.56	0.671	-0.354	1.62	5.16	0.444	3.62	0.321	3.69	3.31
AGAATGAGGTTACTAAAGATCAGGGAAACGCTTG	1.18	0.111	0.0247	2.5	1.81	1.58	0.706	1.07	3.7	2.84	0.939	0.661	0.271	0.942	0.152	1.21	0.392	1.51	0.777
TAGCCTAGGTCATGCGGGCCAATATAGTGTCGGC	4.22	0.473	-0.31		2.39	2.44	0.146	1.26	1.58	2.94	-0.152	-0.18	0.69	1.64	-0.334	2.13	-0.396	3.67	3.15
GCATATAGGTAATACAAGGTCAAAGTCCGATTGT	3.47	9.94	1.42	4.21	2.69	3.32	1.39	2.9	4.1	4.1	0.883	0.92	1.97	4.93	2.12	4.47	1.17	2.92	3.79
TAGCCTAGTTCATGCGGGCCAGTATAGTGTCGGC	-0.33	-0.511	-0.772		-0.0909	-0.0482	-0.651	-0.319	0.864	0.949	-0.253	-0.528	-0.545	0.59	0.113	-0.185	-0.774	1.05	0.519
ATATGTAGGTTAACTGGGGTCATTCAGACTAGGC	5.59	5.57	1.43	5.96	7.58	6.61	4.49	6.42	7.59	7.34	1.81	2.42	1.95		5.25	5.93	1.61	3.55	4.28
CTCGAAAGGTCGTGCTCAGATGAGTATACCAAAC	5.4	0.0537	0.486	4.71	2.71	3.42	0.769	2.09	0.422	1.25	0.625	1.37	1.3	2.96	0.152		0.441	3.79	2.15
ATATGTAGGTTACATCCGGGTCATCCAGGCTATG	1.91	1.67	0.838	4.41	6.12	5.21	2.47	4.55	7.32	7.51	3.31	2.5	2.45	3.45	1.14	3.67	0.961	2.3	3.26
CGTCCAAGGTCATTGGAGGTCAGTGAAGACAGAT	7.92	6.77	1.93	5.85	5.48	5.76	2.48	4.57	3.6	4.79	0.319	-0.697	5.59	7.17	8.63	6.25	2.43	5.56	5.54
CCTTACGGGTCAAGGTTATAGCCCGGGTGGTACG	5.51	0.231	-0.334	4.97	4.06	4.86	1.37	3.74	1.8	3.44	-0.234	-0.862	1.69	3.43	0.303	4.46	0.676	4.33	3.8
CGTCAAACTTCAACTAAGGTAACGTAAAGCACGC	0.562	0.473	0.584	0.493	0.587	0.064	0.351	0.111	0.0564	0.514	0.469	0.79	0.684	0.396	0.0401	0.922	1.05	0.391	0.665
TAGCCTAGGTTATGGGCCAGTATACCACGCGAAC	-0.238	-0.332	-0.441	0.542	0.643	0.89	-0.0157	0.388	0.121	0.996	-0.249	-0.26	0.0998	-0.0911	-0.214	0.27	-0.107	0.734	0.24
ATCGAAAGGTCGAAGGTGAGCATACCCACCCGAA	4.19	0.288	0.758	5.01	5.08	5.08	2.36	4.36	0.147	2.39	0.377	0.499	1.46	3.16	0.092	4.44	0.708	3.86	3.01
